High-throughput results (PubChem BioAssay)
Rows were chosen to be rich in hits. Some 11% of all compounds tested hit in one or more screens of this group.
IMPase cell inh = cell-permeable inhibitors of inositol monophosphatase (IMPase); CHO-M1 cells, IP1 accumulation, HTRF TR-FRET ratio; 120,000 tested, under 10 active; inhibition (IP1 accumulation), % at 46.1 µM; P97697; active = well fitted curve in the direction sought with a large enough effect in the signal ratio, not every such curve was filed as active; inconclusive = small, poorly fitted or top-dose-only effect, or a change in a side signal; inactive = no such curve, though single readings can be large or run the other way; the % refers to the signal ratio;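 also: cells stimulated with carbachol in lithium chloride buffer; plate controls were DMSO basal wells for no effect and reference inhibitor wells for full effect; higher means more IMPase inhibition seen as more IP1 and lower FRET ratio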
Target sequence (P97697 whole entry, looked up): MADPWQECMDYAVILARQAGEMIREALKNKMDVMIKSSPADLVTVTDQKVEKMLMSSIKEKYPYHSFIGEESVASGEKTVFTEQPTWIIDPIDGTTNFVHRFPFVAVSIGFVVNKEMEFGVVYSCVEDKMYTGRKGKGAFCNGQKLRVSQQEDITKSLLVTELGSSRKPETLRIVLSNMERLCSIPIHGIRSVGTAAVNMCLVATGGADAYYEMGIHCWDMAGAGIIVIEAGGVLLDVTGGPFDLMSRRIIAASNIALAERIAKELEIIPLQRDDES
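CHO-M1 cells (CHO stably expressing M1 receptor), compound up to 46 uM final, stimulated with carbachol (50 uM as added) in buffer with 50mM LiCl, pH 7.4, 30 min at 37C. Cytosolic IP1 read by TR-FRET; AC50 from Hill fits.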
IMPase Li cell = cell-permeable IMPase inhibitors with lithium potentiation. AID 1457. 210,000 compounds, 0.35% hits. Potency, µM (doses to about 59.4 µM), for the others: top-dose activity, negative = IMPase inhibition, hits mostly inhibitors. CHO-M1 cells, IP1 TR-FRET (IP-One), carbachol + lithium; active = well fitted inhibition curve with a large enough effect; inconclusive = small, poorly fitted or top-dose-only effect; inactive = no such curve, though single readings can be large or run the other way;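 also: IP1 builds up when IMPase is blocked and the TR-FRET signal falls; potency is read from the fitted curve at half-maximal effect; plate controls were basal vehicle for no effect and high inhibitor control for full effect; nearly all actives have a fitted effect of over 50% in size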
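CHO-M1, 2000 cells/well, 16–30 h culture; cpd + low Li+, 30 min 37C; lysis with d2-IP1/Eu-anti-IP1 Ab, 10 min RT; TR-FRET 665/620 ratio and 620 channel; AC50 via Hill.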
PNC assembly inh = blocks assembly of the perinucleolar compartment; PC3M PTB-GFP, PNC prevalence imaging, 16 h; active compounds read low; activity change (PNC), negative = inhibition, % at 10 µM; 140,000 compounds, 3.1% hits; AID 2417;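 active = readout at or below -70, meaning at least 70% loss of cells showing the perinucleolar compartment, a nuclear body marking cancer cells; inconclusive = readout between -30 and a set limit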;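 also: plate controls were DMSO wells for no effect and camptothecin positive control wells for full effect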
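Read-out is percentage of cells bearing a perinucleolar compartment, from automated 20x imaging of fixed, Hoechst-stained PC3M PTB-GFP cells. Cells were seeded 4 h, then exposed 16 h to compound (23 nl of library stock) in duplicate plates.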
ALDH1A1 block = ALDH1A1 (human) enzyme inhibition. P00352. Purified ALDH1A1, NADH fluorescence, propionaldehyde substrate. Potency, µM (series often up to 75.3 µM), without a hit: at the highest dose activity, negative = inhibition, usual class: inhibitors. 220,000 compounds, 7.3% hits. AID 1030;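 also: potency is read from the fitted curve at half-maximal effect; plate controls were no enzyme wells and a reference inhibitor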
HPGD block = HPGD (human) dehydrogenase inhibition; purified HPGD, NADH fluorescence kinetic, PGE2 substrate; Potency, µM, for inactives: at the highest dose activity change, negative = inhibition, hits mostly inhibitors; 150,000 compounds, 4.3% hits; AID 894; also: potency is read from the fitted curve at half-maximal effect
Target sequence (P15428 whole entry, looked up): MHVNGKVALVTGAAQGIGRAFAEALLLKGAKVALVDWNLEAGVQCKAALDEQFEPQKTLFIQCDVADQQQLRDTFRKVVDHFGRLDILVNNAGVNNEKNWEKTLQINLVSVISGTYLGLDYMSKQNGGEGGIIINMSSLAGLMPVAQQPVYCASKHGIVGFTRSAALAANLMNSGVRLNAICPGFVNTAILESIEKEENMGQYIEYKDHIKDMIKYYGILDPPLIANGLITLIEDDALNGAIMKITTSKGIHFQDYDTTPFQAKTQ
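20 nM HPGD preincubated 15 min at room temperature with compound in 50 mM Tris-HCl pH 8, 0.01% Tween 20. Started with 1 mM NAD+ and 30 uM prostaglandin E2; NADH fluorescence (360/450 nm) read 5 times over 30-s intervals, last minus first.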
* hit, by the source's call; ? = inconclusive; . = no result given; [ ] = another dose, or the depositor's remark. Unless noted, calls follow the shape of the dose curve; as a rule, active = well fitted inhibition curve with a large enough effect (not every such curve was filed as active); inconclusive = small, poorly fitted or top-dose-only effect, or another doubt; inactive = no such curve, though single readings can be large or run the other way. Unless noted, % is scaled to controls: 0 for no effect and ±100 for the full control effect.

SMILES | IMPase cell inh | IMPase Li cell | PNC assembly inh | ALDH1A1 block | HPGD block
COc1ccc(-n2c(C)c(C(C)=O)c(C(C)=O)c2C)cc1 | 2 | 11%[38.3 µM] | -14 | 8% | -4%
O=C(CSc1nc2[nH]ncc2c(=O)n1-c1ccccc1Br)NCc1ccco1 | -6 | 30%[38.3 µM] | ? | 13µM* | -15%
CC1CC2(CCCCC2)N2C(=O)C(=O)c3cccc1c32 (stereo not given) | -5 | -16%[38.3 µM] | 50 | 0.045µM* | -8%
CCOC(=O)CN1C(=O)N[C@@H](c2cccc(C(F)(F)F)c2)[C@@H](C(=O)OC)[C@H]1C | . | 12% | . | 3%[13.5 µM] | 3%
CC(C)(C)NS(=O)(=O)c1cccc(S(=O)(=O)c2cccc(S(=O)(=O)NC(C)(C)C)c2)c1 | 5 | -14%[38.3 µM] | 3 | 5% | 20µM*
COc1ccc(S(=O)(=O)N2CCSC2c2ccc(OC)c(OC)c2)cc1 (stereo not given) | 2 | 4%[38.3 µM] | 15 | ? | -17%
C=CC(=O)OCCCCCCOC(=O)C=C | . | -5% | . | 2µM* | -4%
Cc1oncc1C(=O)Nc1ccc(C(F)(F)F)cc1 | -1 | 4% | ? | -1% | -2%
Cc1ccc(C(=O)COC(=O)CNC(=O)CNC(=O)c2ccc(C)cc2)cc1 | . | -21% | -1 | 12% | -1%
COc1ccc(NC(=O)/C=C\c2ccc(Cl)cc2)cc1 | -6 | . | . | . | .
CCn1c(=O)c([N+](=O)[O-])c(Cl)c2ccccc21 | . | 37% | . | ? | .
O=C(Nc1ccc2c(c1)OCO2)C1CCCN1C(=O)Nc1ccccc1F (stereo not given) | -3 | 12%[38.3 µM] | -84* | ? | -11%
CC(Oc1cccc(F)c1)C(=O)/C=C\N(C)C (stereo not given) | ? | -9%[38.3 µM] | -19 | -5% | ?
COc1cccc(OC)c1-c1nn2c(-c3cc(-c4ccccc4)n[nH]3)nnc2s1 | 4 | 4%[38.3 µM] | 15 | 6% | 13µM*
CN(c1ccc(C(=O)NCC2CCCO2)cc1)S(=O)(=O)c1ccccc1 (stereo not given) | -1 | 5%[38.3 µM] | 41 | 15% | 14µM*
C/C(=N/NC(=O)c1cc(-c2ccc(Br)s2)[nH]n1)c1ccco1 | . | 2% | . | -11% | .
COc1c(C)cccc1C(=O)Nc1ccc(-c2nc3ccccc3s2)c(Cl)c1 | -15 | . | . | . | .
Cc1cccc(NC(=O)c2c(N)sc3c2CCC(C)C3)c1 (stereo not given) | 3 | . | . | . | .
c1ccc2oc(SCc3cn4ccccc4n3)nc2c1 | 8 | 22%[38.3 µM] | -27 | 3.2µM* | -20%
CCCc1nc2sc3c(SCC(=O)NCc4ccco4)ncnc3c2c2c1CCC2 | -5 | -12%[38.3 µM] | 3 | 25µM* | ?
CC1Cc2ccccc2N1C(=O)CSc1nnc(Cn2nnc3ccccc32)n1C (stereo not given) | 5 | -8%[38.3 µM] | -13 | 10µM* | -7%
CCCC(C)c1nnc(NC(=O)CS(=O)(=O)Cc2ccccc2)s1 (stereo not given) | 5 | 17%[38.3 µM] | 6 | 25µM* | 13µM*
COc1cc(C(=O)n2nc(C)c(Sc3ccc(Cl)cc3)c2C)cc(OC)c1OC | -2 | . | . | . | .
COc1ccc(Cn2c(SCC#N)nc3ccc(N4CCOCC4)cc3c2=O)cc1 | . | -2% | . | ? | .
Cc1ccc2cc(CN(Cc3cccs3)Cc3nnnn3CC3CCCO3)c(=O)[nH]c2c1 (stereo not given) | ? | 21%[38.3 µM] | 23 | 7.9µM* | -13%
SMILES | IMPase cell inh | IMPase Li cell | PNC assembly inh | ALDH1A1 block | HPGD block
CC(C)CCNC(=O)CCCOc1cc(=O)n(C)c2ccccc12 | 8 | -11%[38.3 µM] | -26 | -1% | 16µM*
O=C1c2ccccc2S(=O)(=O)N1CC(O)Cn1ccc2ccccc21 (stereo not given) | 0 | -12%[38.3 µM] | 30 | 13µM* | -19%
Cc1c(/C=N\NC(=O)c2ccc([N+](=O)[O-])cc2)cnn1C | . | -8% | -109* | 3% | -11%
CCC(=O)N1CCN(c2ccc(NC(=O)c3ccc(Br)o3)cc2)CC1 | . | -1% | -94* | -1% | -5%
N=C(C[C@@H](O)COc1ccccc1-c1ccccc1)N1CCCCC1 | 13 | 19% | . | 5% | 5%
O=C(Nc1ccc2c(c1)OCO2)c1ccc(N2CCCC2)c([N+](=O)[O-])c1 | . | 2% | 96 | 16µM* | -21%
Cn1c(-c2sccc2OCc2ccccc2)n[nH]c1=S | -2 | 9%[38.3 µM] | 13 | ? | ?
O=C(N/N=C/c1c(O)ccc2ccccc12)c1cccc(C(F)(F)F)c1 | . | 3% | -93* | -14% | ?
Cc1cccc(-n2c(SCC(=O)Nc3ncc(Cl)cc3Cl)nc3ccccc32)c1 | 6 | 10% | -108* | -6% | -10%
N#CC1=C2SCN(Cc3ccco3)CN2C(=O)CC1c1cccc2ccccc12 (stereo not given) | 2 | -2%[38.3 µM] | 3 | ? | ?
Cc1ccc(C(=O)NCC(=O)NCC(=O)OCC(=O)c2ccc([N+](=O)[O-])cc2)cc1 | -1 | -9%[38.3 µM] | 29 | 1µM* | -14%
COc1ccc(C(=O)N2CCN(C3CCC(c4ccccc4)CC3)CC2)cc1OC (stereo not given) | 9 | 32%[38.3 µM] | -20 | ? | -3%
COc1cccc(-c2[nH]nc3c2C(c2ccoc2)C(C#N)=C(N)O3)c1 (stereo not given) | 5 | 12%[38.3 µM] | -23 | 13µM* | 28µM*
COc1ccc2cc1Oc1ccc(cc1)C[C@@H]1c3c(cc(OC)c4c3Oc3cc5c(cc3O4)CCN[C@H]5C2)CCN1C | . | 30% | . | 3%[13.5 µM] | -1%
COC(=O)Cc1cc(=O)n(-c2nc3ccccc3[nH]2)[nH]1 | -16 | 6% | -100* | 4% | -5%
CCOC(=O)c1c(-c2ccccc2)csc1NC(=O)COc1ccc2c(C)cc(=O)oc2c1 | . | 4% | 16 | 10% | -22%
COc1ccc(OC)c(-n2c(C)cc(C=O)c2C)c1 | . | 3% | . | 5.6µM* | .
CN1[C@@H]2CC[C@H]1CC(OC(c1ccccc1)c1ccccc1)C2 (stereo not given in full) | 10 | 40% | . | 7%[13.5 µM] | -6%
CC(=O)c1c(COC(=O)c2ccccc2)nc2ccccc2[n+]1[O-] | 7 | 6%[38.3 µM] | 17 | ? | 14µM*
Cc1ccc(Sc2ccc(NC(=O)CCl)cc2)c(C)c1 | . | -6% | -27 | -6% | 11µM*
COc1ccc(CCCc2nnc(SCC(=O)Nc3ccc(C)cc3C)o2)cc1 | -2 | . | . | . | .
COc1cc2c(C=O)c3c4c(cc(OC)c(OC)c4c2cc1OC)CCN3C | 8 | 22% | . | ? | -23%
CC(=O)c1c(C)nc(-c2ccc(Cl)cc2Cl)n1O | -7 | 4% | -100* | 9% | -16%
O=C(c1cnn2c(C(F)F)cc(C3CC3)nc12)N1CCCC1 | 1 | 16%[38.3 µM] | 23 | 1% | -24%
CCc1nnc(NC(=O)C2COc3ccccc3O2)s1 (stereo not given) | 1 | 36%[38.3 µM] | -80* | 3% | -7%
CCOC(=O)C1=C(N)Oc2ccc(Br)cc2[C@@H]1[C@@H](C#N)C(=O)OCC | 8 | 20% | . | ? | -22%
CC(C)(C)C1CCc2c(sc(NC(=O)C3CCCO3)c2C(N)=O)C1 (stereo not given) | ? | 6%[38.3 µM] | ? | ? | -9%
CN(C)c1cc[n+](CC(=O)c2ccc(-c3ccccc3)cc2)cc1 | . | 10% | . | ? | .
COc1ccc(-n2nnnc2SCC(=O)Nc2ccc3c(c2)OCCO3)c(OC)c1 | 0 | 4%[38.3 µM] | 16 | 7.1µM* | -10%
COC(=O)CCCCCN1C(=O)/C(=C\c2ccncc2)SC1=S | . | . | . | 25µM* | .
